Measurements published in PubChem BioAssay (EPA / NIEHS).
Active and inactive are the calls of the source. How the source made its calls: active means hit-call score of the fitted dose curve at least 0.9, where 1 is the maximum; inactive means score below 0.9.

Tests used:
[1] = ATG_EGR_CIS: Attagene CIS-FACTORIAL HepG2 Assay for human Early Growth Response 1 (EGR1) (AID 2282938); settings: HepG2 Attagene CIS-FACTORIAL EGR reporter mRNA; actives raise or lower the signal
Outline: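 Read-out: fluorescent reporter-mRNA fragments resolved by capillary electrophoresis after RT-PCR, 24 h post-dose in transiently transfected HepG2. Endogenous transcription-factor activity reported via cis-element-regulated reporter units; gain or loss fitted relative to DMSO.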

[2] = ATG_M_19_CIS: Attagene CIS-FACTORIAL HepG2 Assay for M19 Transcription Factor (Internal Marker) (AID 2282939); settings: HepG2 Attagene CIS-FACTORIAL M19 internal marker reporter; actives raise or lower the signal
Outline: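 Signals come from fluorescence of labelled reporter-specific PCR fragments resolved by capillary electrophoresis, following 24 h treatment of HepG2 cells transfected with cis-promoter reporter units; activity was fitted in both directions relative to DMSO.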

[3] = ATG_ERE_CIS: Attagene CIS-FACTORIAL HepG2 Assay for Estrogen Response Element (ERE) (AID 2282940); settings: HepG2 ERE cis-reporter, Attagene RNA transcript; actives raise or lower the signal
Outline: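 Fluorescence of capillary-separated, FAM-labelled reporter cDNA fragments indicates reporter mRNA levels in HepG2 cells exposed to chemicals for 24 h. Transient transfection with cis-regulated units; data fitted in both directions against DMSO.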

[4] = target: Hepatocyte nuclear factor 3-beta (Homo sapiens) (UniProt Q9Y261); assay: ATG_FoxA2_CIS: Attagene CIS-FACTORIAL HepG2 Assay for human Forkhead box A2 (FOXA2) (AID 2282942); settings: HepG2 cis-reporter transcription factor activity, 24 h; actives raise or lower the signal
Hepatocyte nuclear factor 3-beta (Homo sapiens), sequence (Q9Y261 whole entry, looked up): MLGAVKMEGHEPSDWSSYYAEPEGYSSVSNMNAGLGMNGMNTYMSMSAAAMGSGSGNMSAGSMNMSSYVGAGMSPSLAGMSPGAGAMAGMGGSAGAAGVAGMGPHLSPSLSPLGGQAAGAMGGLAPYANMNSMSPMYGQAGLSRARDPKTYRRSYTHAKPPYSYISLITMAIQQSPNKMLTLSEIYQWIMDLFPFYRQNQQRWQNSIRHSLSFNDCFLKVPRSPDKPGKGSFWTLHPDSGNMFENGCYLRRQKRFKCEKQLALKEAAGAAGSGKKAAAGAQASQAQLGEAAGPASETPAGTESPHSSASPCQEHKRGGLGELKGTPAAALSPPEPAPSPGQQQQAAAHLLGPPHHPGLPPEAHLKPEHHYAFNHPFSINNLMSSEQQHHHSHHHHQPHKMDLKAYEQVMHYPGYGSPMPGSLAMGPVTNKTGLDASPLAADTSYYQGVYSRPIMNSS
Outline: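 Readout: fluorescent reporter transcripts resolved by capillary electrophoresis after RT-PCR. Transiently transfected HepG2, 24 h compound exposure, endogenous TF activity at cis promoter elements. Gain or loss of signal fitted relative to DMSO.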

[5] = ATG_FoxO_CIS: Attagene CIS-FACTORIAL HepG2 Assay for human Forkhead box O (FoxO) (AID 2282943); settings: HepG2 Attagene cis-reporter, FoxO element, mRNA; actives raise or lower the signal
Outline: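 Endogenous transcription factor activity read from multiplexed cis-promoter reporter transcripts in transiently transfected HepG2, 24 h after dosing. Reporter RNA measured via RT-PCR plus capillary electrophoresis of FAM-labeled products; gain or loss relative to DMSO.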

[6] = ATG_GATA_CIS: Attagene CIS-FACTORIAL HepG2 Assay for human GATA Binding Protein (AID 2282944); settings: HepG2 GATA cis-element reporter, Attagene multiplex mRNA; actives raise or lower the signal
Outline: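 After transfecting HepG2 cells with multiple cis-regulated reporter units, chemicals are dosed for 24 h; isolated RNA undergoes RT-PCR and fluorescent labeling before capillary electrophoresis, with activity expressed against DMSO.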

[7] = ATG_GLI_CIS: Attagene CIS-FACTORIAL HepG2 Assay for human Zinc Finger Protein GLI1 (AID 2282945); settings: HepG2, Attagene cis-factorial reporter mRNA, GLI element; actives raise or lower the signal
Outline: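 Bidirectional curve fits relative to DMSO, using reporter mRNA levels from RT-PCR plus capillary electrophoresis. Cells were HepG2 transiently carrying cis-regulated reporter constructs, harvested 24 h after dosing.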

[8] = ATG_Ets_CIS: Attagene CIS-FACTORIAL HepG2 Assay for human Erythroblast Transformation Specific (ETS) (AID 2282941); settings: HepG2 ETS cis-reporter transcription, actives raise or lower the signal
Outline: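 HepG2 cells transfected with multiple cis-regulated reporter units measuring endogenous ETS-driven transcription, 24 h after dosing. Reporter mRNA quantified by RT-PCR with capillary electrophoresis; bidirectional fit relative to DMSO.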

[9] = ATG_GRE_CIS: Attagene CIS-FACTORIAL HepG2 Assay for human Glucocorticoid Response Elements (GRE) (AID 2282947); settings: HepG2 GRE cis-reporter, Attagene multiplex mRNA; actives raise or lower the signal
Outline: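 Transient MRTU transfection of human HepG2 liver cells; cis-regulated reporters report endogenous factors. 24 h dosing → RNA isolation → RT-PCR → 6-FAM primer extension → HpaI cut → CE fragment analysis. Bidirectional fit, DMSO negative control.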

[10] = target: Bile acid receptor (Homo sapiens) (UniProt Q96RI1); assay: ATG_IR1_CIS: Attagene CIS-FACTORIAL HepG2 Assay for human Nuclear Receptor Subfamily 1 Group H Member 4 (NR1H4), IR1 submotif (AID 2282946); settings: IR1 reporter transcription, actives raise or lower the signal
Bile acid receptor (Homo sapiens), sequence (Q96RI1 whole entry, looked up, the tested form may be a part): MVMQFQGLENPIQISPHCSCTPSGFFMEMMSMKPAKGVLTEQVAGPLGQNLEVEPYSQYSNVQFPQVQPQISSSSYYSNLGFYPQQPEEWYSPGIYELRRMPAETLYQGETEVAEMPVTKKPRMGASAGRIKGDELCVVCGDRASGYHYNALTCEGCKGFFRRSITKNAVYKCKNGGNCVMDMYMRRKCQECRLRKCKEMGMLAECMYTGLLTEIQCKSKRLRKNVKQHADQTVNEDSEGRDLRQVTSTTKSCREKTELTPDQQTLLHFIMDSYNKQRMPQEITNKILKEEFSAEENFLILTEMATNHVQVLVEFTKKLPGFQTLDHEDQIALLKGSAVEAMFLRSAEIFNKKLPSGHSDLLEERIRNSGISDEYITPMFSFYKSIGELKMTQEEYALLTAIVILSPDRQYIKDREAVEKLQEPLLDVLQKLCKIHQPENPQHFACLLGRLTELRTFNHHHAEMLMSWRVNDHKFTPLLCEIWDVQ
Outline: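 Cells (human HepG2) carry transiently transfected cis-promoter reporter transcription units. Compounds are incubated 24 h, total RNA is reverse-transcribed and amplified, and labelled fragments are resolved by capillary electrophoresis. Curves use DMSO as baseline.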

| Compound | outcome [1] | outcome [2] | outcome [3] | outcome [4] | outcome [5] | outcome [6] | outcome [7] | outcome [8] | outcome [9] | AC50 [3] | AC50 [1] | outcome [10] | AC50 [9] |
| --- | --- | --- | --- | --- | --- | --- | --- | --- | --- | --- | --- | --- | --- |
| NC(=O)O | inactive | inactive | inactive | inactive | inactive | inactive | inactive | – | – | – | – | – | – |
| Nc1cccc2ccccc12 | inactive | inactive | – | inactive | inactive | inactive | inactive | inactive | – | – | – | – | – |
| CC(=[OH+])/C=C(/C)[O-].CC(=[OH+])/C=C(/C)[O-].CC(=[OH+])/C=C(/C)[O-].[Al] | inactive | inactive | inactive | inactive | inactive | inactive | inactive | – | inactive | – | – | – | – |
| O=C/C=C/c1ccccc1 | inactive | inactive | – | inactive | inactive | inactive | inactive | – | inactive | 35 µM (active) | – | – | – |
| Nc1ccc(-c2ccc(N)c(Cl)c2)cc1Cl | inactive | inactive | – | inactive | inactive | inactive | – | – | inactive | 3.86 µM (active) | – | – | – |
| CCc1ccccc1N | inactive | inactive | inactive | – | inactive | inactive | inactive | – | inactive | – | – | – | – |
| CC(=O)[O][Hg][c]1ccccc1 | – | inactive | – | inactive | inactive | inactive | – | inactive | – | – | 4.73 µM (active) | inactive | 3.71 µM (active) |
| CC(=[OH+])/C=C(/C)[O-].CC(=[OH+])/C=C(/C)[O-].CC(=[OH+])/C=C(/C)[O-].[Fe] | inactive | inactive | – | – | inactive | inactive | – | inactive | inactive | – | – | inactive | – |
| ClCC(Cl)CCl | inactive | inactive | – | – | inactive | inactive | – | inactive | inactive | – | – | – | – |
| O=C(OC1CCCCC1)c1ccccc1C(=O)OC1CCCCC1 | – | inactive | – | – | inactive | inactive | inactive | – | inactive | – | 25.1 µM (active) | – | – |
